From the supplement of paper PMC10849652
Targets with a hit are over-represented here; the source holds about 7,900 in all. About 0.6% of all pairs of compound and target were hits. Unmarked numbers belong to inactive results.

Assays:
Assay in all cases: log2 fold change, soluble protein after heating vs DMSO (PISA); higher = thermal stabilisation; K562 cells, 10 uM, 30 min; active = over 0.2 and 3.5 SD of the protein, either way, in both replicates (recomputed)
[1] = compound: COC1=CC=C(C=C1)CN2C=CC3=C2C=C(C=C3)C(=O)NO
Method in brief: (§1)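 K562 cells at 2×10^6 cells/mL were treated for 30 min with 10 μM compound, and aliquots were heated for 3 min over 48°C-58°C before pooling. Extraction used PBS with 0.5% NP-40 at 4°C, and soluble protein was the supernatant after 21,000xg for 90 min, measured by TMTpro 16plex LC-MS/MS with channel sums equalised. Thermal stability values, relative to control samples and from duplicates, are log2 fold changes.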

[2] = compound: CON(C)C(=O)N1N=C(c2cc(F)ccc2F)S[C@@]1(CCCN)c1ccccc1 [filanesib]
Method in brief: as §1

[3] = compound: CO[C@H]1C[C@@H]2CC[C@@H](C)[C@@](O)(O2)C(=O)C(=O)N2CCCC[C@H]2C(=O)O[C@H]([C@H](C)C[C@@H]2CC[C@H](n3cnnn3)[C@H](OC)C2)CC(=O)[C@H](C)/C=C(\C)[C@@H](O)[C@@H](OC)C(=O)[C@H](C)C[C@H](C)/C=C/C=C/C=C/1C [zotarolimus]
Method in brief: as §1

[4] = compound: COc1cc(C(=O)O)ccc1NC(=O)[C@@H]1N[C@@H](CC(C)(C)C)[C@](C#N)(c2ccc(Cl)cc2F)[C@H]1c1cccc(Cl)c1F [idasanutlin]
Method in brief: as §1

[5] = compound: COc1cc(Nc2ncc3c(n2)-c2ccc(Cl)cc2C(c2c(F)cccc2OC)=NC3)ccc1C(=O)O [alisertib]
Method in brief: as §1

[6] = compound: COc1cc2nc(-c3cc(F)ccc3O)nc(N[C@@H]3CNC[C@H]3C(C)(C)O)c2cc1OC
Method in brief: as §1

[7] = compound: COc1cc2ncnc(Nc3ccc(F)c(Cl)c3)c2cc1OCCCN1CCOCC1 [gefitinib]
Method in brief: as §1

[8] = compound: COc1cccc2cc(-c3nc([C@H]4CC[C@H](C(=O)O)CC4)n4ncnc(N)c34)[nH]c12
Method in brief: as §1

[9] = compound: CS(=O)(=O)CCNCc1ccc(-c2ccc3ncnc(Nc4ccc(OCc5cccc(F)c5)c(Cl)c4)c3c2)o1 [lapatinib]
Method in brief: as §1

[10] = compound: CS(=O)(=O)N1CCN(Cc2cc3nc(-c4cccc5[nH]ncc45)nc(N4CCOCC4)c3s2)CC1 [pictilisib]
Method in brief: as §1

UniProt Q6BDS2, sequence (Q6BDS2 whole entry, looked up): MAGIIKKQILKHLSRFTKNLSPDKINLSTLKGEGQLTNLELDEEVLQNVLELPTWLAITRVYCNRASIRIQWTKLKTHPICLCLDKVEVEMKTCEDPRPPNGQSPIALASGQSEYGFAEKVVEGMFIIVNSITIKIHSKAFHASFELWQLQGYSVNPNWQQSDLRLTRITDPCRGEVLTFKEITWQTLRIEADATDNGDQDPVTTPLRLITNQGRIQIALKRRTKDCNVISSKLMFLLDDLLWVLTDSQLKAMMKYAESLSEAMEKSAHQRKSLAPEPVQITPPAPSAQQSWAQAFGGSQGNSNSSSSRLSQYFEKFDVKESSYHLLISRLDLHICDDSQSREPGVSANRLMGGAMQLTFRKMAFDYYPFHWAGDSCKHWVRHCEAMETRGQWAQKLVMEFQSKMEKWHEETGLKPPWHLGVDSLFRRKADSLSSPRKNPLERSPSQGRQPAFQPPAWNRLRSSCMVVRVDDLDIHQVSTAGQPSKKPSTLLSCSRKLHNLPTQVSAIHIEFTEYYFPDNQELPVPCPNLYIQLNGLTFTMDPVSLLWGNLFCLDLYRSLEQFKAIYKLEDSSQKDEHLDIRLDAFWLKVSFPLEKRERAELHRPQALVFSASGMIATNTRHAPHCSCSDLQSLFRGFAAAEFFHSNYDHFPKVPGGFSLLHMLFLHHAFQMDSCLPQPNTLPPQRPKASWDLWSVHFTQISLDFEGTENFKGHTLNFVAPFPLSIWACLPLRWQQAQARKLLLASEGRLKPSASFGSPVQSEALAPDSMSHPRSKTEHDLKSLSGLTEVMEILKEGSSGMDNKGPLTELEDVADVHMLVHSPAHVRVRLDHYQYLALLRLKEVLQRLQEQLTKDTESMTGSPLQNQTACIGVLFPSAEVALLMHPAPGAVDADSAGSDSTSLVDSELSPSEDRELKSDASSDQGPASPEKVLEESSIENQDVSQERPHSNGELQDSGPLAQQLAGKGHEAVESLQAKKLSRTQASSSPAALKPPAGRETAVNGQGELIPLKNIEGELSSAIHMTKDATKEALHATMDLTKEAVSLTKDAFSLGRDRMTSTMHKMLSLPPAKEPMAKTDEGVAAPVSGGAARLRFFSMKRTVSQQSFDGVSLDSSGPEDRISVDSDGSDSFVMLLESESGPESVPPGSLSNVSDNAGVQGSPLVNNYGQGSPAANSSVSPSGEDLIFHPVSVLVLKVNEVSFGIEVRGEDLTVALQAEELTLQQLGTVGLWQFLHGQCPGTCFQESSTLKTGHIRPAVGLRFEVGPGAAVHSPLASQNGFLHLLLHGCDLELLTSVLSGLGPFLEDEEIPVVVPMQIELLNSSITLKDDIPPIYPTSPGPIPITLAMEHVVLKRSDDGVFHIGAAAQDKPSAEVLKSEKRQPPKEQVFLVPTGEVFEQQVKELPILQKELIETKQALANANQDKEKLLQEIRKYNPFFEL
UniProt Q969X6, sequence (Q969X6 whole entry, looked up): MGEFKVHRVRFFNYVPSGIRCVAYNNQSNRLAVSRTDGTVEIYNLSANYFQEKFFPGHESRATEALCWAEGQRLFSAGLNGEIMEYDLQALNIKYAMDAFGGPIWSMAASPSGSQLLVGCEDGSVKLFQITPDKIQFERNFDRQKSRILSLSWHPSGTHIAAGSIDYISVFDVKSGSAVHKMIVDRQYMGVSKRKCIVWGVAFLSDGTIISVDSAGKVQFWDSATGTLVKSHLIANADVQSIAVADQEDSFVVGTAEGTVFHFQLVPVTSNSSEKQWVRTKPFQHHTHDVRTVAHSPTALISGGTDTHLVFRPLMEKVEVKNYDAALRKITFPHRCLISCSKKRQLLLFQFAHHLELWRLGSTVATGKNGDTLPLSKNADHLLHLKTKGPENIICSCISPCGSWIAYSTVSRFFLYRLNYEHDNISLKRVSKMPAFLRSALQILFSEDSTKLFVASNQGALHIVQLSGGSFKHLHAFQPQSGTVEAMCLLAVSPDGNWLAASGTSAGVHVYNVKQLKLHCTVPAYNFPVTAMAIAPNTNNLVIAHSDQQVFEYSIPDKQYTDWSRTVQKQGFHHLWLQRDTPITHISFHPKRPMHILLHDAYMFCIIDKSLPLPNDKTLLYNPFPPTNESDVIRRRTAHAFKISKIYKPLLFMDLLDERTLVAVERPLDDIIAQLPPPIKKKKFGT
UniProt O94874, sequence (O94874 whole entry, looked up): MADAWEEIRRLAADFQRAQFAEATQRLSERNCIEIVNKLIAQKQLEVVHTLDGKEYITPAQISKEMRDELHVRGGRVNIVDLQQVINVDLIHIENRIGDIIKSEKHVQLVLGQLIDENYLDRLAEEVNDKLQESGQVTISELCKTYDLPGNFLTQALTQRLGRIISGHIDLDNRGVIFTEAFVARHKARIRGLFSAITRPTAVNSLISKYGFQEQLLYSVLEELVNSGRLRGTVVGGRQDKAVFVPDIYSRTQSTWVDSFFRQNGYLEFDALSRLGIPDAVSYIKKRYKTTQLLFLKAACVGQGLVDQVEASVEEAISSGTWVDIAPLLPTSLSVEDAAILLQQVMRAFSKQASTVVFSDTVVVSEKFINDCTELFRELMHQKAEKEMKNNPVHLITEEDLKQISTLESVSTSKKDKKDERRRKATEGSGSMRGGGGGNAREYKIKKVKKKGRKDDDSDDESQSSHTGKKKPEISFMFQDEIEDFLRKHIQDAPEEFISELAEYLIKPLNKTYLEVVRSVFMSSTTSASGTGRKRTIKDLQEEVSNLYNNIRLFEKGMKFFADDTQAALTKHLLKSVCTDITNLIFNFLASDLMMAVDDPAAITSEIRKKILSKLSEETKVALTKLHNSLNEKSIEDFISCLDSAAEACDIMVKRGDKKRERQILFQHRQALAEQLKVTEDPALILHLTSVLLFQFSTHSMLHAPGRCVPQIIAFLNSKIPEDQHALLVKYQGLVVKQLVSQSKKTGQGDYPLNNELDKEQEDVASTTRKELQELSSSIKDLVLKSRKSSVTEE
UniProt Q5R3I4, sequence (Q5R3I4 whole entry, looked up): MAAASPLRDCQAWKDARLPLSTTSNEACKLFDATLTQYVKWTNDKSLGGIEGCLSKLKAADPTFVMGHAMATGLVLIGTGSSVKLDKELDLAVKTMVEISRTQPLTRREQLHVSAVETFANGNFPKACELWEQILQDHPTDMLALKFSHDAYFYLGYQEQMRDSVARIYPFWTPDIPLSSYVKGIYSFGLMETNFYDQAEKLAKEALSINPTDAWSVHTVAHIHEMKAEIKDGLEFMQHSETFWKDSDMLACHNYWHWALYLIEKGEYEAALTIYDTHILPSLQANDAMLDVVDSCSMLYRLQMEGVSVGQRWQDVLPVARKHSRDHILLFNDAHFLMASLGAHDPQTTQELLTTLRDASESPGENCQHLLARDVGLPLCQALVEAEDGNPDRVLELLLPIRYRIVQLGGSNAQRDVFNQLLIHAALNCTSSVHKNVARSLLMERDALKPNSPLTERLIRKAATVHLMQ
UniProt P43897, sequence (P43897 whole entry, looked up): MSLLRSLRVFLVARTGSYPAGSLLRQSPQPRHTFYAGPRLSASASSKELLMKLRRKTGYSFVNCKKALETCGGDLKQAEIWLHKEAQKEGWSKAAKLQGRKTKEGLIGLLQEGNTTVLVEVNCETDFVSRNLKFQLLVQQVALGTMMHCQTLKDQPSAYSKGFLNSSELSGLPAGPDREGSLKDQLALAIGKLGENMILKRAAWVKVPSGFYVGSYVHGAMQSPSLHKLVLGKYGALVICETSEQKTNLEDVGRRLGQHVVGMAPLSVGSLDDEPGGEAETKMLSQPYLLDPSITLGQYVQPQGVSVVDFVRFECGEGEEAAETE
UniProt P61960, sequence (P61960 whole entry, looked up): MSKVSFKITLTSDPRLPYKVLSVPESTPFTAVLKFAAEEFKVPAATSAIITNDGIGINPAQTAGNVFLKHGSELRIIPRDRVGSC
UniProt Q9BZI7, sequence (Q9BZI7 whole entry, looked up): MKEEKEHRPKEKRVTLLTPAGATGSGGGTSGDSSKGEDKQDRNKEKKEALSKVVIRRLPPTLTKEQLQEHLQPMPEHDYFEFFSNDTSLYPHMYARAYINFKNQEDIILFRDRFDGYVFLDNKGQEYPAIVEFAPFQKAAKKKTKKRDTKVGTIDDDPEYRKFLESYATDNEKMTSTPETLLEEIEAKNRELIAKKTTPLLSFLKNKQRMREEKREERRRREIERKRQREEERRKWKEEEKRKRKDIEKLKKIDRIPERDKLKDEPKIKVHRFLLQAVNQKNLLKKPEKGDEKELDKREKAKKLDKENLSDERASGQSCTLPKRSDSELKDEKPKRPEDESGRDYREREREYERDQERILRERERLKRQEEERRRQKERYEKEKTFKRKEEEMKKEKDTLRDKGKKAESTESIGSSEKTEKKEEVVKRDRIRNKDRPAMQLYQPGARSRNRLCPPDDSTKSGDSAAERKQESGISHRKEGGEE
UniProt Q9BV38, sequence (Q9BV38 whole entry, looked up): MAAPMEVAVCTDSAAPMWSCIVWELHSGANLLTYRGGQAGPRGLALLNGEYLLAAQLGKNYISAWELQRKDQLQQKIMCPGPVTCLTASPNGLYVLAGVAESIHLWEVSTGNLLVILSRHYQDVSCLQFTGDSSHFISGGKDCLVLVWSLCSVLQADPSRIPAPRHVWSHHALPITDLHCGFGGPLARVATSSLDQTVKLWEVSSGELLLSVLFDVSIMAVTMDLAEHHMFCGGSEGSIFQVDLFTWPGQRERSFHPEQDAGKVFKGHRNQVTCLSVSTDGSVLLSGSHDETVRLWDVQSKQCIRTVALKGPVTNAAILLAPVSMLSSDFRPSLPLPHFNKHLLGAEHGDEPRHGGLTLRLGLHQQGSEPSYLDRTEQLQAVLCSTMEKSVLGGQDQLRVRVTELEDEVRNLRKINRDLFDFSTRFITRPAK
UniProt Q8IY95, sequence (Q8IY95 whole entry, looked up): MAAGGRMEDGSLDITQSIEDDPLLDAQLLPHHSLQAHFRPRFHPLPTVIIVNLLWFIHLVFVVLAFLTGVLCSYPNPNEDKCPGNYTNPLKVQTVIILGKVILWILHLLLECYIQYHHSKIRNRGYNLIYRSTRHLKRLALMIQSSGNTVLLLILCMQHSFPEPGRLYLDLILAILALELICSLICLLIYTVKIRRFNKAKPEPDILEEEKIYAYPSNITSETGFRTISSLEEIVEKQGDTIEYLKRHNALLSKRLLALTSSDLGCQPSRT

| Target | log2 fold change [1] | log2 fold change [2] | log2 fold change [3] | log2 fold change [4] | log2 fold change [5] | log2 fold change [6] | log2 fold change [7] | log2 fold change [8] | log2 fold change [9] | log2 fold change [10] |
| --- | --- | --- | --- | --- | --- | --- | --- | --- | --- | --- |
| TMEM9B (UniProt Q9NQ34) | 0.001 | -0.039 | 0.014 | 0.036 | -0.032 | 0.011 | -0.047 | -0.068 | -0.118 | 0.07 |
| XPNPEP3 (UniProt Q9NQH7) | -0.12 | -0.082 | -0.021 | -0.032 | -0.011 | 0.027 | -0.002 | 0.078 | -0.024 | 0.027 |
| TPR (UniProt P12270) | -0.048 | 0.115 | 0.049 | 0.055 | -0.076 | 0.065 | -0.056 | -0.06 | 0.044 | 0.036 |
| VPS13B (UniProt Q7Z7G8) | 0.019 | -0.11 | -0.007 | 0.025 | 0.07 | -0.111 | 0.019 | 0.07 | -0.018 | 0.057 |
| WDR11 (UniProt Q9BZH6) | -0.069 | 0.027 | -0.058 | -0.124 | -0.062 | 0.104 | -0.016 | 0.094 | -0.094 | 0.094 |
| TTC4 (UniProt O95801) | 0.087 | 0.004 | 0.016 | -0.003 | 0.029 | 0.054 | 0.032 | -0.072 | -0.003 | -0.016 |
| UBC (UniProt P0CG48) | -0.064 | 0.09 | 0.048 | 0 | -0.002 | 0.06 | 0.038 | 0.018 | -0.101 | 0.008 |
| XPO6 (UniProt Q96QU8) | -0.453 | -0.074 | 0.047 | -0.079 | 0.171 | 0.064 | -0.029 | -0.052 | -0.055 | -0.025 |
| WNK1 isoform 7 (UniProt Q9H4A3) | -0.034 | -0.003 | -0.006 | -0.026 | -0.026 | 0.082 | 0 | 0.032 | -0.002 | 0 |
| VPS16 (UniProt Q9H269) | 0.018 | -0.093 | 0.033 | -0.065 | -0.056 | -0.009 | -0.1 | -0.017 | -0.006 | -0.044 |
| TNFRSF8 (UniProt P28908) | 0.019 | 0.11 | -0.019 | 0.04 | -0.011 | 0.074 | 0.067 | 0 | 0.003 | 0.047 |
| TMEM208 (UniProt Q9BTX3) | -0.131 | -0.254 | -0.111 | -0.137 | 0.109 | 0.019 | -0.055 | -0.146 | -0.151 | -0.17 |
| UFM1 (UniProt P61960) | 0.048 | -0.08 | -0.139 | 0.28 | -0.001 | 0.01 | 0.069 | 0.055 | -0.002 | – |
| UHRF1BP1 (UniProt Q6BDS2) | -0.025 | 0.079 | 0.161 | -0.029 | -0.033 | 0.104 | 0.045 | 0.037 | 0.038 | 0.032 |
| TMEM192 (UniProt Q8IY95) | -0.036 | -0.162 | -0.047 | 0.037 | -0.048 | -0.009 | -0.047 | 0.099 | -0.02 | 0.038 |
| UBLCP1 (UniProt Q8WVY7) | -0.046 | -0.001 | -0.008 | -0.013 | 0.028 | 0.181 | 0.044 | -0.034 | 0.021 | 0.028 |
| WDR18 (UniProt Q9BV38) | -0.04 | 0.02 | -0.024 | 0.039 | -0.041 | 0.056 | 0.024 | 0.035 | 0.005 | -0.004 |
| UHRF1BP1L (UniProt A0JNW5) | -0.027 | 0.038 | 0.093 | -0.073 | -0.08 | 0.179 | 0.05 | 0.034 | -0.006 | -0.046 |
| UPF3B (UniProt Q9BZI7) | -0.044 | 0.26 | -0.015 | 0.209 | -0.048 | 0.187 | 0.061 | -0.114 | 0.234 | -0.058 |
| UTP4 (UniProt Q969X6) | -0.05 | -0.043 | -0.017 | -0.034 | -0.095 | 0.132 | 0 | 0.029 | -0.006 | 0.035 |
| TSEN2 (UniProt Q8NCE0) | 0.018 | 0.043 | 0 | -0.065 | -0.075 | 0.077 | 0.028 | 0.114 | -0.015 | 0.013 |
| UFL1 (UniProt O94874) | 0.029 | -0.022 | 0.025 | -0.108 | -0.074 | 0.212 | 0.003 | -0.071 | -0.017 | 0.016 |
| TSFM (UniProt P43897) | 0.152 | -0.146 | 0.042 | 0.039 | 0.047 | 0.12 | 0.117 | -0.002 | -0.006 | 0.066 |
| USP24 (UniProt Q9UPU5) | -0.03 | -0.179 | 0.397 (active) | -0.342 (active) | -0.008 | 0.116 | 0.099 | 0.385 (active) | 0.019 | 0.258 |
| WDR41 (UniProt Q9HAD4) | 0.025 | -0.154 | -0.007 | -0.031 | -0.072 | -0.254 | -0.002 | 0.014 | 0.049 | -0.056 |
| TMEM189-UBE2V1 (UniProt I3L0A0) | -0.034 | -0.051 | -0.049 | -0.024 | -0.105 | -0.048 | -0.034 | 0.112 | 0.011 | -0.026 |
| TTC38 (UniProt Q5R3I4) | -0.067 | -0.023 | 0.034 | -0.093 | 0.065 | 0.081 | 0.013 | -0.003 | -0.054 | -0.041 |
